In PubChem BioAssay AID1159580 (chemical genetic matrix, 2015):
Out of some 5,500 compounds screened, about 2,000 (36%) were called active. Not shown: some 18% with an inconclusive outcome. Cut-off read from the data, not from the text of the source: active = normalized growth mostly below about 0.91 (no sharp cut-off); inconclusive = no clear call, values can overlap the other calls; inactive = mostly above about 0.92. The list shows a part of the results.

Assay: chemical genetic growth profiling, strain panel (AID 1159580);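 note: tested at 20 µM; growth read once vehicle control cultures reached saturation at 30 °C; 1 = growth at the plate median or of vehicle wells; lower values mean less growth of the strain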
Conditions: S. cerevisiae deletion strains, growth OD

Measured: normalized growth

CCOc1ccc2nc(S(N)(=O)=O)sc2c1
inactive: locus YHR030C, strain SLT2, hits give low values 0.978 | locus YHR079C, strain IRE1, hits give low values 0.969 | locus YJL095W, strain BCK1, hits give low values 1.02 | locus YJR066W, strain TOR1, hits give low values 0.924 | locus YLR113W, strain HOG1, hits give low values 1.05 | locus YNL183C, strain NPR1, hits give low values 0.927 | locus YOR231W, strain MKK1, hits give low values 0.955 | locus YPL256C, strain CLN2, hits give low values 0.963
